Assay results: PubChem BioAssay AID1159580 (chemical genetic matrix, 2015)
In all, about 5,500 compounds went through this assay and about 2,000 (36%) were called active. Another 18% or so got no clear call; they are omitted. Rule as the data show it: active = normalized growth mostly below about 0.91 (no sharp cut-off); inconclusive = no clear call, values can overlap the other calls; inactive = mostly above about 0.92. Some of the results follow.

Assay: chemical genetic growth profiling, strain panel (AID 1159580);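 also: tested at 20 µM; growth read once vehicle control cultures reached saturation at 30 °C; 1 = growth at the plate median or of vehicle wells; lower values mean less growth of the strain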
Conditions: growth OD

Measured: normalized growth

Nc1ccn(C2O[C@H](CO)[C@@H](O)[C@H]2O)c(=O)n1 (some centres undefined)
inactive: S. cerevisiae deletion strains, locus YJR075W, strain HOC1, hits give low values 1.02 | S. cerevisiae deletion strains, locus YKL009W, strain mrt4, hits give low values 1.04 | S. cerevisiae deletion strains, locus YKL068W, hits give low values 1 | S. cerevisiae deletion strains, locus YKL085W, strain MDH1 (second series), hits give low values 1 | S. cerevisiae deletion strains, locus YKL085W, strain MDH1, hits give low values 1 | S. cerevisiae deletion strains, locus YKL160W, strain elf1, hits give low values 0.994 | S. cerevisiae deletion strains, locus YKL190W, strain CNB1, hits give low values 0.989 | S. cerevisiae deletion strains, locus YKR001C, strain vps1, hits give low values 1.03 | S. cerevisiae deletion strains, locus YKR026C, strain gcn3, hits give low values 1 | S. cerevisiae deletion strains, locus YKR091W, strain srl3, hits give low values 0.986 | S. cerevisiae deletion strains, locus YLL001W, strain dnm1, hits give low values 0.989 | S. cerevisiae deletion strains, locus YLL026W, hits give low values 0.994 | S. cerevisiae deletion strains, locus YLL041C, strain sdh2, hits give low values 0.987 | S. cerevisiae deletion strains, locus YLR027C, strain aat2, hits give low values 0.984 | S. cerevisiae deletion strains, locus YLR039C, strain RIC1, hits give low values 1.01 | S. cerevisiae deletion strains, locus YLR058C, strain SHM2, hits give low values 0.998 | S. cerevisiae deletion strains, locus YLR102C, strain apc9, hits give low values 1.01 | S. cerevisiae deletion strains, locus YLR113W, strain HOG1, hits give low values 1.01 | S. cerevisiae deletion strains, locus YLR221C, strain rsa3, hits give low values 1 | S. cerevisiae deletion strains, locus YLR258W, strain gsy2, hits give low values 1 | S. cerevisiae deletion strains, locus YLR262C, strain YPT6 (second series), hits give low values 0.992 | S. cerevisiae deletion strains, locus YLR262C, strain YPT6, hits give low values 1.05 | S. cerevisiae deletion strains, locus YLR268W, strain sec22, hits give low values 1.05 | S. cerevisiae deletion strains, locus YLR320W, strain mms22, hits give low values 0.995 | S. cerevisiae deletion strains, locus YLR330W, strain CHS5, hits give low values 0.986 | S. cerevisiae deletion strains, locus YLR342W, strain FKS1 (second series), hits give low values 1.02 | S. cerevisiae deletion strains, locus YLR342W, strain FKS1, hits give low values 0.995 | S. cerevisiae deletion strains, locus YLR357W, strain rsc2, hits give low values 0.964 | S. cerevisiae deletion strains, locus YLR370C, strain arc18, hits give low values 0.998 | S. cerevisiae deletion strains, locus YLR371W, strain rom2, hits give low values 1.01 | S. cerevisiae deletion strains, locus YLR384C, strain iki3, hits give low values 1 | S. cerevisiae deletion strains, locus YLR418C, strain cdc73, hits give low values 1.01 | S. cerevisiae deletion strains, locus YML016C, strain PPZ1, hits give low values 1 | S. cerevisiae deletion strains, locus YML032C, strain rad52, hits give low values 0.993 | S. cerevisiae deletion strains, locus YML120C, strain ndi1, hits give low values 0.979 | S. cerevisiae deletion strains, locus YML124C, strain tub3, hits give low values 1.01 | S. cerevisiae deletion strains, locus YMR058W, strain fet3, hits give low values 0.983 | S. cerevisiae deletion strains, locus YMR078C, strain ctf18, hits give low values 1.02 | S. cerevisiae deletion strains, locus YMR125W, strain sto1, hits give low values 0.973 | S. cerevisiae deletion strains, locus YMR129W, hits give low values 0.991 | S. cerevisiae deletion strains, locus YMR205C, strain PFK2, hits give low values 0.998 | S. cerevisiae deletion strains, locus YMR223W, strain ubp8, hits give low values 1.02 | S. cerevisiae deletion strains, locus YMR231W, strain pep5, hits give low values 0.979 | S. cerevisiae deletion strains, locus YMR307W, strain GAS1, hits give low values 1.05 | S. cerevisiae deletion strains, locus YNL067W, strain RPL9B, hits give low values 1.03 | S. cerevisiae deletion strains, locus YNL071W, strain lat1, hits give low values 0.983 | S. cerevisiae deletion strains, locus YNL128W, strain TEP1, hits give low values 1.01 | S. cerevisiae deletion strains, locus YNL153C, strain GIM3, hits give low values 1.03 | S. cerevisiae deletion strains, locus YNL183C, strain NPR1, hits give low values 0.933 | S. cerevisiae deletion strains, locus YNL209W, strain ssb2, hits give low values 0.992 | S. cerevisiae deletion strains, locus YNL233W, strain BNI4, hits give low values 1.05 | S. cerevisiae deletion strains, locus YNL248C, strain rpa49, hits give low values 0.984 | S. cerevisiae deletion strains, locus YNL250W, strain rad50, hits give low values 1 | S. cerevisiae deletion strains, locus YNL271C, strain bni1, hits give low values 1.01 | S. cerevisiae deletion strains, locus YNL298W, strain CLA4, hits give low values 1 | S. cerevisiae deletion strains, locus YNL307C, strain MCK1, hits give low values 1.02 | S. cerevisiae deletion strains, locus YNL322C, strain KRE1 (second series), hits give low values 1.01 | S. cerevisiae deletion strains, locus YNR049C, strain mso1, hits give low values 0.985 | S. cerevisiae deletion strains, locus YNR052C, strain pop2, hits give low values 1.01 | S. cerevisiae deletion strains, locus YOL006C, strain TOP1, hits give low values 1.09 | S. cerevisiae deletion strains, locus YOL012C, strain htz1 0.74 | S. cerevisiae deletion strains, locus YOL147C, strain pex11, hits give low values 1 | S. cerevisiae deletion strains, locus YOR001W, strain rrp6, hits give low values 0.98 | S. cerevisiae deletion strains, locus YOR061W, strain CKA2, hits give low values 1.01 | S. cerevisiae deletion strains, locus YOR069W, strain VPS5, hits give low values 1.01 | S. cerevisiae deletion strains, locus YOR070C, strain gyp1, hits give low values 1 | S. cerevisiae deletion strains, locus YOR080W, strain dia2, hits give low values 1 | S. cerevisiae deletion strains, locus YOR083W, strain WHI5, hits give low values 0.992 | S. cerevisiae deletion strains, locus YOR106W, strain vam3, hits give low values 1.02 | S. cerevisiae deletion strains, locus YOR136W, strain idh2, hits give low values 1.01 | S. cerevisiae deletion strains, locus YOR144C, strain elg1, hits give low values 1.01 | S. cerevisiae deletion strains, locus YOR184W, strain ser1, hits give low values 1.02 | S. cerevisiae deletion strains, locus YOR231W, strain MKK1, hits give low values 0.997 | S. cerevisiae deletion strains, locus YOR265W, strain rbl2, hits give low values 0.988 | S. cerevisiae deletion strains, locus YOR270C, strain vph1, hits give low values 0.956 | S. cerevisiae deletion strains, locus YOR290C, strain snf2, hits give low values 0.989 | S. cerevisiae deletion strains, locus YOR316C, strain cot1, hits give low values 1.01 | S. cerevisiae deletion strains, locus YPL051W, strain arl3, hits give low values 1 | S. cerevisiae deletion strains, locus YPL055C, strain LGE1, hits give low values 1.01 | S. cerevisiae deletion strains, locus YPL078C, strain atp4, hits give low values 0.993 | S. cerevisiae deletion strains, locus YPL106C, strain sse1, hits give low values 0.992 | S. cerevisiae deletion strains, locus YPL240C, strain hsp82, hits give low values 1 | S. cerevisiae deletion strains, locus YPL256C, strain CLN2, hits give low values 1 | S. cerevisiae deletion strains, locus YPR119W, strain clb2, hits give low values 0.996 | S. cerevisiae deletion strains, locus YPR141C, strain kar3, hits give low values 1.01 | S. cerevisiae deletion strains, locus YPR163C, strain tif3, hits give low values 1.01 | S. cerevisiae deletion strains, locus YPR167C, strain met16, hits give low values 1.01 | S. cerevisiae deletion strains, strain wtn01, hits give low values 1.05 | S. cerevisiae strains, strain wild type, hits give low values 0.98
